PubChem BioAssay AID686979 (National Center for Advancing Translational Sciences (NCATS), 2013)
In all, about 420,000 compounds went through this assay and about 50,000 (12%) were called active. A call without a number means that no potency is given here. About 26% were inconclusive and are not listed. The call rests on the fitted dose curve; in most records, active means well fitted inhibition curve with a large enough effect; inconclusive means small, poorly fitted or top-dose-only effect; inactive means flat fitted curve, though single readings scatter. Many of the other results were omitted from the sample, so actives are more common in it than they were.

assay: qHTS for Inhibitors of human tyrosyl-DNA phosphodiesterase 1 (TDP1): qHTS in cells in presence of CPT; conditions: chicken DT40 Tdp1-/-;hTDP1 cells + 20 nM CPT, ATP luminescence, 48 h; series mostly up to 46.2 µM; further: nearly all actives have a fitted effect of over 55% in size
How it was run: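 Chicken DT40 Tdp1-/- cells complemented with human TDP1, 400 cells/well, exposed to compounds plus 20 nM camptothecin for at least 48 h at 37 C; viability read as ATP content by CellTiter-Glo luminescence.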
Potency means the concentration at half of the fitted maximal effect.

Structure (SMILES)	Potency
CCN(CC(=O)NCc1cccs1)C(=O)c1cccc(S(=O)(=O)Nc2ccccc2OC)c1	inactive
Cc1ccc(-c2nc(-c3ccncc3)no2)c(C)c1	inactive
COc1ccc(N2CCN(S(=O)(=O)c3ccc4c(c3)N(C(C)=O)CCO4)CC2)cc1	inactive
CCn1c(/C=N/NC(=O)c2ccc(OC)cc2)nc2ccccc21	13 µM (active)
Cc1ccc(Cc2c(C)nc3nc(SCC(=O)NCCN4CCOCC4)nn3c2C)cc1	inactive
COc1ccc(NC(=O)N(C)C[C@@H]2OCc3cn(nn3)CCCC(=O)N([C@H](C)CO)C[C@H]2C)c(OC)c1	inactive
CCCCNC(=O)C1(O)c2ccccc2NC(=O)N1c1ccc(Cl)cc1 (configuration not stated)	inactive
CCOC(=O)c1cn[nH]c1NC(=S)Nc1ccccc1	inactive
N#CC1=C(N)Oc2c(sc3ccccc23)C1c1ccco1 (configuration not stated)	7.31 µM (active)
O=C(CSc1ncn[nH]1)Nc1ccc(Br)cc1Br	inactive
c1ccc(CN2CCC(N=C3NN=C(c4ccc5c(c4)OCCO5)CS3)CC2)cc1	inactive
COc1cc(N2C(=O)c3ccccc3C2=O)c(Cl)cc1C(=O)OCC(=O)N1CCOCC1	inactive
CSc1ccccc1NC(=O)c1cc(Cl)sc1Cl	inactive
COc1ccccc1CNC(=O)CCCCn1c(=O)c2ccccc2n(CC(=O)Nc2cc(Cl)ccc2C)c1=O	18.4 µM (active)
CN1C/C(=C/c2cccs2)C(=O)/C(=C\c2cccs2)C1	inactive
Cc1cc(C)cc(NC(=O)NC2CCN(CC(=O)Nc3cccc(Cl)c3C)CC2)c1	inactive
COc1cccc(NC(=O)C(Sc2nnnn2C)c2ccccc2)c1 (configuration not stated)	inactive
O=C(COC(=O)c1cccnc1Cl)Nc1ccc(S(=O)(=O)N2CCOCC2)cc1	inactive
COc1ccccc1-c1cc2nc(C)c(CCC(=O)O)c(C)n2n1	inactive
C/C(=N/OC(=O)c1ccc(Br)cc1)c1ccc(C)cc1	inactive
COc1ccc(NC(=O)CCCC(=O)c2ccccc2)cc1	inactive

Structure (SMILES)	Potency
NC(N)=N/N=C/c1ccc(Cl)c([N+](=O)[O-])c1	11.6 µM (active)
COC(=O)c1sc2ncccc2c1OCc1ccc(Cl)cc1Cl	inactive
CCOc1ccc(CCNC(=O)COC(=O)CCS(=O)(=O)c2ccc(C)cc2)cc1OCC	inactive
COc1ccc(OC)c(Nc2nc(-c3ccc(O)c(O)c3)cs2)c1	0.82 µM (active)
Cc1ccc2c(c1)N(C(=O)CCC(=O)NCc1cccnc1)CCO2	inactive
O=C(COC(=O)c1ccc(F)cc1)NCCCc1ccccc1	inactive
C=C(C)C1CC=C(CO)CC1 (configuration not stated)	inactive
Cc1cccc(C)c1NC(=S)N1CCCCCC1	inactive
N#Cc1c(N)sc2c1CCN(C(=O)OCc1ccccc1)C2	inactive
O=c1[nH]c(CN2CCOCC2)nc2cc(Cl)ccc12	inactive
O=C(CC1SC(N2CCOCC2)=NC1=O)Nc1ccccc1F (configuration not stated)	inactive
CN(C)Cc1c(O)ccc2occ(C(O)c3ccccc3)c12 (configuration not stated)	inactive
COCC(C)OC(=O)c1c(N)n(CCCN2CCOCC2)c2nc3ccccc3nc12 (configuration not stated)	inactive
CCc1cccc(CC)c1NC(=O)Cn1c(=O)c(-c2cc(C)ccc2NC(C)=O)nc2ccccc21	inactive
CCOC(=O)c1c(NC(=S)Nc2ccccc2)sc2c1CCN(C)C2	inactive
COc1ccccc1NC(=O)/C=C/C(N)=O	2.06 µM (active)
CNc1ccc(-c2nc(-c3ccco3)no2)cc1[N+](=O)[O-]	inactive
CC(=O)OC(COc1ccc(F)cc1)Cn1cnc2ccccc21 (configuration not stated)	inactive
O=C(NCCCN1CCOCC1)c1ccc([N+](=O)[O-])cc1[N+](=O)[O-]	inactive
COc1cc(NC(=O)c2noc3c2CSc2ccccc2-3)cc(OC)c1OC	9.2 µM (active)
NC(=O)c1nsc(C(=O)N(CCCN2CCOCC2)C(C(=O)NC2CCCCC2)c2ccc(Cl)cc2)c1N (configuration not stated)	inactive

Structure (SMILES)	Potency
Cc1cc(C)cc(NC(=O)CCN2C(=O)c3ccccc3C2=O)c1	inactive
CC1=C(C(N)=O)C(c2ccc(F)cc2)n2nc(CCCO)nc2N1 (configuration not stated)	inactive
CCOc1ccc(NC(=O)CN(C)C(=O)CCSc2ccc(F)cc2)cc1OCC	inactive
COc1ccc(CNC(=O)C[C@H]2C[C@H](C(=O)N3CCOCC3)[C@@]3(CCC4CCCC4)c4[nH]c5ccc(Cl)cc5c4CCN3C2=O)cc1OC	16.4 µM (active)
O=C(OCCN1CCOCC1)C1(c2ccccc2)CCCCC1	inactive
Cc1cc(OCc2ccc(C(=O)Nc3ccc(C(=O)O)cc3)o2)ccc1Cl	inactive
COc1ccccc1NC(=O)c1cc(Cl)nc2ccccc12	inactive
Cn1c(SCC(=O)Nc2ccc(N3CCOCC3)cc2)nnc1C(F)(F)F	inactive
Cc1ccc(NC(=O)CSc2nnc(COc3ccccc3C)o2)cc1	inactive
NC(=O)C1CCN(C(=O)c2ccc3c(=O)n(Cc4cccc(Br)c4)c(=S)[nH]c3c2)CC1	inactive
Cc1ccc(-c2csc(N3CCN(c4cc5c(cc4Cl)nc(-c4ccncc4)n5CCOCCO)CC3)n2)cc1	16.4 µM (active)
COc1ccc(C(=O)Nc2cccc(NC(=O)c3ccc(OC)cc3OC)n2)c(OC)c1	20.6 µM (active)
Cc1cc(S(=O)(=O)NC2CCCC2)ccc1-n1cnnn1	inactive
COc1ccc2nc(Nc3nc(-c4cc5ccccc5oc4=O)cs3)sc2c1	5.8 µM (active)
Cc1ccc2c(c1)NC(=O)[C@@]1(C)[C@@H](c3ccccc3)[C@H]3COc4ccc(Cl)cc4[C@@H]3N1C2=O	25.9 µM (active)
Cc1nc(COc2cccc(Cl)c2)sc1C(=O)/C=C/N(C)C	inactive
CCCc1nnc(NC(=O)CCC(=O)NC2CC2)s1	inactive
Cc1n[nH]c(=O)c2c(NC(=O)COC(=O)c3ncc(Cl)c(Cl)c3Cl)oc(C)c12	inactive
CCOC(=O)c1sc(N)c(C#N)c1COC(=O)C1=COCCO1	inactive
CCCNC(=O)COc1coc(CN2CCN(Cc3ccccc3)CC2)cc1=O	inactive
